Inconclusive results are not listed. Activity calls are given as the source filed them. The call rests on the fitted dose curve; in most records, active means well fitted curve in the direction sought with a large enough effect; inconclusive means small, poorly fitted or top-dose-only effect, or another doubt; inactive means no such curve, though single readings can be large; an effect the other way counts as inactive or inconclusive.
Experiments:
NIH3T3 = assay: qHTS assay to identify novel small-molecules to repurpose for Merkel cell carcinoma treatment (AID 1296009); conditions: MCC and control cell lines, CellTiter-Glo viability, 72 h; at 44.8 µM (top of the series) unless noted; further: nearly all actives have a fitted effect of over 60% in size
How it was run: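 qHTS format: cells treated with library compounds in DMSO across 8 (NPC) or 11 (MIPE) concentrations. Readout after 72 hr at 37 degree celsius was CellTiter-Glo luminescence.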

C33A = assay: Primary qHTS to identify gynecologic anti-cancer compounds using libraries of approved drugs and bioactive compounds (AID 1345084); conditions: Gynecologic cancer cell panel viability, ATPlite luminescence, 48 h; series mostly up to 57.5 µM; further: nearly all actives have a fitted effect of over 55% in size
How it was run: (§1)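 ATP-based viability (ATPlite), 1,000 cells/well, 16 h pre-incubation, 48 h compound at 37 C, 5% CO2, 15 min RT before read.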

CAOV3 = assay: as above; conditions: Gynecologic cancer cell panel viability, ATPlite luminescence, 48 h; series mostly up to 57.5 µM
How it was run: as §1

CASKI = assay: as above; conditions: Gynecologic cancer cell panel viability, ATPlite luminescence, 48 h; series mostly up to 57.5 µM
How it was run: as §1

Es-2 = assay: as above; conditions: Gynecologic cancer cell panel viability, ATPlite luminescence, 48 h; series mostly up to 57.5 µM
How it was run: as §1

HeLa = assay: as above; conditions: Gynecologic cancer cell panel viability, ATPlite luminescence, 48 h; series mostly up to 57.5 µM
How it was run: as §1

Hek293T = assay: as above; conditions: Gynecologic cancer cell panel viability, ATPlite luminescence, 48 h, control line for the selectivity index; series mostly up to 57.5 µM
How it was run: as §1

JEG-3 = assay: as above; conditions: Gynecologic cancer cell panel viability, ATPlite luminescence, 48 h; series mostly up to 57.5 µM
How it was run: as §1

Measured: Potency

C=C(C(=O)O)[C@@H]1CC[C@H](C)[C@@H]2CC(=O)C(C)=C2C1
inactive: all assays above

COC(=O)C[C@@H]1C(C(=O)O)=CO[C@@H](O[C@@H]2O[C@H](CO)[C@@H](O)[C@H](O)[C@H]2O)/C1=C\COC(=O)/C=C/c1ccc(O)c(OC)c1
inactive: NIH3T3 inactive [at 17.4 µM] | C33A | CAOV3 | CASKI | Es-2 | HeLa | Hek293T | JEG-3

C=C1C[C@H](O)[C@@H](O)[C@@]2(C)C1[C@@H](O)[C@H]1OC(=O)C3[C@@H](C)[C@@H](O)[C@H](O)C2[C@]31C (stereo not given in full)
inactive: all assays above

COc1cc(C[C@@]2(O)CO[C@@H](c3ccc(O[C@@H]4O[C@H](CO)[C@@H](O)[C@H](O)[C@H]4O)c(OC)c3)[C@H]2CO)ccc1O
inactive: NIH3T3 inactive [at 17.4 µM] | C33A | CAOV3 | CASKI | Es-2 | HeLa | Hek293T | JEG-3

CC(C)(C)NS(=O)(=O)c1ccc(-c2ccc3[nH]nc(N)c3c2)cc1
inactive: all assays above

CC1=CCC[C@@H]2[C@](CCc3ccoc3)(C(=O)O)[C@H](C)CC[C@@]12C
inactive: all assays above

Cc1onc(-c2c(Cl)cccc2Cl)c1CC(=O)NCc1ccc(OCC(F)(F)F)nc1
inactive: all assays above

C=C(C(=O)O)C1CC(O)C2(C)CCCC(C)(O)C2C1 (stereo not given)
inactive: all assays above

C=C1C(O)CC2C(C(=O)O)=COC(O[C@@H]3O[C@H](COC(=O)c4ccc(O)cc4)[C@@H](O)[C@H](O)[C@H]3O)C12 (stereo not given in full)
inactive: NIH3T3 inactive [at 17.4 µM] | C33A | CAOV3 | CASKI | Es-2 | HeLa | Hek293T | JEG-3

C=CC(C)(O)CCC1C(C)(O)CCC2C(C)(C)CCCC21C (stereo not given)
inactive: all assays above

CC(C)CC(=O)OC[C@@]1(O)C[C@@]23CC[C@H]4[C@@](C)(CCC[C@@]4(C)C(=O)O)[C@@H]2CC[C@@H]1C3
inactive: NIH3T3 inactive [at 17.4 µM] | C33A | CAOV3 | CASKI | Es-2 | HeLa | Hek293T | JEG-3

COc1cc(/C=C/C(=O)OCC2OC(OC3(CO)OC(CO)C(O)C3O)C(O)C(O)C2O)ccc1O (stereo not given)
inactive: NIH3T3 inactive [at 17.4 µM] | C33A | CAOV3 | CASKI | Es-2 | HeLa | Hek293T | JEG-3

C/C(=C\CC/C(C)=C/CC[C@]1(C)CCc2cc(O)cc(C)c2O1)CC/C=C(\C)C(=O)O
inactive: NIH3T3 inactive [at 17.4 µM] | C33A | CAOV3 | CASKI | Es-2 | HeLa | Hek293T | JEG-3

C=C(C(=O)O)[C@H]1C[C@]2(C)C(=O)CC[C@]23O[C@H]1C[C@@H]3C
inactive: all assays above

CN(C)CC(c1ccc(O)cc1)C1(O)CCCCC1 (stereo not given)
inactive: all assays above

NC(Cc1c[nH]c2ccc(O)cc12)C(=O)O (stereo not given)
inactive: all assays above

CC(C)(OC1OC(CO)C(O)C(O)C1O)C1CCC(O)(CO)C2CC(=O)C(C)(O)C2C1 (stereo not given)
inactive: NIH3T3 inactive [at 17.4 µM] | C33A | CAOV3 | CASKI | Es-2 | HeLa | Hek293T | JEG-3

C=C1C2CCC3CC2(CC(O)C2(O)C1CC(OC1OC(CO)C(O)C(O)C1O)C2(C)C)CC3(C)O (stereo not given)
inactive: NIH3T3 inactive [at 17.4 µM] | C33A | CAOV3 | CASKI | Es-2 | HeLa | Hek293T | JEG-3

CC1(O)CCC2C(C3C1CCC3(C)O)C2(C)C (stereo not given)
inactive: all assays above

C=C(C)C(O)COc1ccc(CC(=O)O)cc1 (stereo not given)
inactive: all assays above

CC(C)[C@@H](C(=O)O)N1Cc2c(cc(O)c3c2O[C@]2(C3)[C@H](C)CCC3C(C)(C)[C@H](O)[C@H](O)C[C@@]32C)C1=O (stereo not given in full)
inactive: NIH3T3 inactive [at 17.4 µM] | C33A | CAOV3 | CASKI | Es-2 | HeLa | Hek293T | JEG-3

Cc1cn2cc(CC(=O)N3CCC4(CC3)CN(Cc3ccc(-n5nccn5)cc3Cl)C4)nc2s1
inactive: all assays above

Cc1ccc2[nH]c(=O)c(C3=NN(C(=O)CCC(=O)O)C(c4ccc(Br)cc4)C3)c(-c3ccccc3)c2c1 (stereo not given)
inactive: all assays above

CC1=CC(=O)CC(C)(C)C1/C=C/C(C)OC1OC(COC2OCC(O)C(O)C2O)C(O)C(O)C1O (stereo not given)
inactive: NIH3T3 inactive [at 17.4 µM] | C33A | CAOV3 | CASKI | Es-2 | HeLa | Hek293T | JEG-3

CCC(=O)OCC(=O)[C@@]1(OC(=O)CC)[C@@H](C)C[C@H]2[C@@H]3CCC4=CC(=O)C=C[C@]4(C)[C@@]3(F)[C@@H](O)C[C@@]21C
inactive: all assays above

— PubChem BioAssay (NCATS)
